Screening data as filed in PubChem.
MazF activator: increases E. coli MazEF RNase cleavage of RNA. FAM/BHQ RNA-DNA oligo cleavage fluorescence, 5 h. activation, % at 20 µM. 0.32% of 350,000 active. AID 504720; in the data active = activation above about 50%
Target sequence (P0AE70 whole entry, looked up): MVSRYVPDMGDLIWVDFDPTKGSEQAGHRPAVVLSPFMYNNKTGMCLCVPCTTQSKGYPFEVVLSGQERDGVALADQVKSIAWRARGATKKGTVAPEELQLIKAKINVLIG
FBA Mtb inh: inhibitors of M. tuberculosis fructose-bisphosphate aldolase; P9WQA3; purified M. tuberculosis FBA, fluorescence read-out; inhibition, % at 1 µM; 2.3% of 360,000 active; in the data active = inhibition above about 27%;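 note: 0% = vehicle and 100% = reference inhibitor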
Target sequence (P9WQA3 whole entry, looked up): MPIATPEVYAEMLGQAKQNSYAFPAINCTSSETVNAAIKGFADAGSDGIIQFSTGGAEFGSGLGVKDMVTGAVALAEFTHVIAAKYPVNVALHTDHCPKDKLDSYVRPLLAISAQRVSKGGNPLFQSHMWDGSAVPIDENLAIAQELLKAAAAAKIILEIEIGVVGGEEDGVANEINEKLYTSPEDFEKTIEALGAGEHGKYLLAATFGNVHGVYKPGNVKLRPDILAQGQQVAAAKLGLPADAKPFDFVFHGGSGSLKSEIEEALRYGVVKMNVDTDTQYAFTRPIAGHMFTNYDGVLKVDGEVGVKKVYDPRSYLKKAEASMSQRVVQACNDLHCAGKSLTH
CCHF vOTU inh-1: CCHFV vOTU protease inhibition | Pep-AMC fluorescence | inhibition, % at 11.5 µM | 0.55% of 370,000 active; note: 0% = vehicle wells with enzyme and 100% = no enzyme wells
Mtb bLac sens: beta-lactam sensitization of Mtb H37Rv | M. tuberculosis H37Rv growth with meropenem, percent inhibition | 0.27% of 330,000 active | inhibition, % at 25 µM; call rule not given here;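 note: growth measured after seven days incubation then overnight dye step; 0% = bacteria only wells and 100% = bacteria with antibiotic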
GDH-TPI inh: GDH-TPI coupled enzyme inhibition counter-screen; GDH-TPI coupled enzyme counterscreen, NADH absorbance; inhibition, % at 4.8 µM; 1.2% of 360,000 active;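 note: 0% = DMSO wells and 100% = wells lacking the enzyme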
CCHF vOTU inh-2: confirmation of CCHF virus vOTU protease inhibitors; inhibition, % at 11.5 µM; Recombinant CCHFV vOTU, Pep-AMC fluorescence; AID 686976; 17% of 1,900 active; shares compounds with CCHF vOTU inh-1
* = called active by the depositor; · = no result shown. A selection: hits, their analogues and other compounds. The true share with any hit is near 4%. Cut-off read from the data, not from the text of the source, unless noted: active = inhibition above about 30%; inactive = the rest.

SMILES	MazF activator	FBA Mtb inh	CCHF vOTU inh-1	Mtb bLac sens	GDH-TPI inh	CCHF vOTU inh-2
COC(=O)C1=CO[C@H](C)[C@H]2CN3CC[C@@]4(C(=O)Nc5ccccc54)[C@@H]3C[C@H]12	12	5	-1	-5	13	·
COc1ccc(CC(NC(C)=O)C(=O)NC2CCN(c3nc(C)cc(C)c3C#N)CC2)cc1 (stereo not given)	5	19	-11	-8	4	·
CCN(C(=O)C1CCN(c2ncccn2)CC1)c1ccccc1	·	·	-8	·	·	·
CCc1ccc([C@@H]2C[C@H]3[C@@H](CN2S(=O)(=O)c2ccc(C)cc2)C(=O)C[C@@H](c2ccccc2)N3S(=O)(=O)c2ccc(C)cc2)cc1	-8	0	5	·	6	·
Cn1c2ccccc2c2cc(/C=N/NC(=O)c3cc(O)ccc3O)ccc21	24	5	51*	0	15	64*
O=C(c1cccs1)N1CC[C@H]2[C@H](CCCN2Cc2ccc(F)cc2)C1	·	·	-7	·	·	·
CC(=O)Nc1c([N+](=O)[O-])cc2c3c(cccc13)CC2	·	2	33*	·	·	-16
O=C1C(Nc2ccccc2)=C(N2CCCCC2)C(=O)c2ccccc21	-21	-2	101*	40	0	87*
CC(=O)N(CN1C(=O)c2ccccc2C1=O)c1ccccc1	2	1	-9	-4	12	·
O=C(OCc1nnc(-c2ccccc2)o1)c1ccc([N+](=O)[O-])s1	-39	5	77*	77	8	86*
O=c1c2ccccc2sc2ccccc12	10	23	-9	·	-5	·
COc1ccccc1C(=O)N1CCCC(C)(C(=O)NS(=O)(=O)C2CC2)C1 (stereo not given)	·	0	30*	·	-3	-18
COc1ccc2nc(-c3ccco3)c(-c3ccco3)nc2c1	-7	4	63*	0	6	-15
CC1(C)[C@@H](O)CC[C@]2(C)C3C(O)C=C4[C@H]5C[C@@](C)(CO)CC[C@]5(C)CC[C@]4(C)[C@]3(C)CC[C@@H]12 (stereo not given in full)	-8	4	5	-8	-5	·
CCCCNC(=O)c1ccc2nc(-c3ccco3)c(-c3ccco3)nc2c1	-5	0	48*	1	-2	8
CC(C)(C)OC(=O)N1CCC[C@H]1C(=O)N/N=C/c1ccc2nccnc2c1	5	0	18	-2	9	·
C[C@@H](NC(=O)c1ccc(C#Cc2cccc(F)c2)cn1)C(C)(C)O	·	·	0	·	·	·
Cc1oc(-c2cccs2)nc1CS(=O)CC(=O)NCc1ccc2c(c1)OCO2 (stereo not given)	8	0	6	-6	10	·
COc1ccc2c3c([nH]c2c1)[C@]1(NCC3)C(=O)N(C)c2ccc(Cl)cc21	·	·	1	·	·	·
O=C1C=C(NCc2ccccc2)c2ccccc2C1=O	7	-2	64*	·	-10	89*
CCC(NC(=O)Nc1ccc(O)cc1)(C(F)(F)F)C(F)(F)F	11	-1	63*	-4	4	3
COc1ccc(-n2c(SCC(=O)NC3CCCCCC3)nnc2-c2ccncc2)cc1	·	·	0	·	·	·
CCCCNC(=O)C1(C)CCN1C(=O)Cc1cccc2ccccc12 (stereo not given)	·	1	47*	·	5	-23
C=c1[nH]cc(C(C)c2c(C)n(C)c3ccccc23)/c1=C/C (stereo not given)	·	·	10	·	·	·
COc1ccc(-c2nn3c(-c4n[nH]c5c4CCC5)nnc3s2)cc1	·	·	-1	·	·	·
SMILES	MazF activator	FBA Mtb inh	CCHF vOTU inh-1	Mtb bLac sens	GDH-TPI inh	CCHF vOTU inh-2
Nc1cc(S(=O)(=O)O)cc2ccc(S(=O)(=O)O)cc12	-1	115*	44*	·	1	-97
Cc1oc2c(c(C)cc3oc(=O)c(CC(=O)NCC(=O)NCC(=O)O)c(C)c32)c1C	·	24	7	-2	5	·
CCC(Sc1nc2ccsc2c(=O)n1Cc1ccc(C(=O)O)cc1)C(=O)Nc1ccc(C)c(Cl)c1 (stereo not given)	-2	3	31*	3	2	8
O=C(/C=C/c1ccccc1)NNC(=O)c1cccs1	7	0	-18	1	8	·
Cc1cc2[nH]c(=O)c3ccccc3n2n1	-2	6	-10	-10	8	·
Cc1ccc(S(=O)(=O)N2[C@@H](c3ccc(C(C)(C)C)cc3)C(C(=O)O)=CC[C@H]2c2cccc(Cl)c2)cc1	-24	2	38*	4	4	11
Cc1ccc(S(=O)(=O)Nc2cc(Cl)c(O)c3ncccc23)cc1	-15	1	30*	3	17	-3
Cn1c(-c2c(N)n(C3CCCC3)c3nc4ccccc4nc23)nc2ccccc21	1	9	-4	99	14	·
Cc1ccccc1NC(=O)Cc1nc(COC(=O)c2cc([N+](=O)[O-])ccc2NCCO)cs1	-6	-3	30*	4	19	-3
C=CC[C@@H](CC(=O)N[C@H](CO)Cc1ccccc1)C(=O)N[C@@H](COC(=O)[C@@H](CC=C)CC(=O)OC(C)(C)C)Cc1c[nH]c2ccccc12	5	4	31*	-2	7	-11
O=[N+]([O-])c1cc([N+](=O)[O-])c2nonc2c1Nc1ccc(O)cc1	5	-29	64*	-4	-5	-6
COc1ccc(/C=C/C(=O)Nc2ccccc2)cc1OC	1	-3	13	-7	8	·
COCCCNc1c2c3c(cccc3[nH]c1=O)C(=O)c1ccccc1-2	·	-6	32*	-1	12	1
COc1cccc(CNC(=S)OC2CCC23CCC(c2ccccc2)CC3)c1 (stereo not given)	·	·	9	·	·	·
CC(=O)N1c2ccccc2C(C)=NCC1C(=O)NC1CCCCC1 (stereo not given)	·	·	-5	·	·	·
Nc1[nH]c(C(=O)c2ccc(Cl)cc2)c(-c2ccc(Br)cc2)c1C(=O)c1c[nH]c2ccc(F)cc12	·	·	9	·	·	·
COc1ccc(CN2CN3Cc4cc(OC)ccc4C3CS2(=O)=O)cc1 (stereo not given)	·	·	-4	·	·	·
Fc1ccc2nc(Nc3nc4c(F)cc(F)cc4s3)sc2c1	15	8	-4	4	5	·
O=C(CN1C(=O)S/C(=C/c2cccn2-c2ccc(O)cc2)C1=O)N1CCCC1	5	-7	11	2	11	·
